Growth data for eight compounds are collected here from PubChem BioAssay (NCI).

Test systems include NCI-H23 lung; NCI-H226 lung; NCI-H322M lung; HOP-62 NSCLC; NCI-H460 lung; HOP-92 NSCLC; NCI-H522 lung; A549/ATCC NSCLC; 786-0 renal; COLO 205 colon; DU-145 prostate; K-562 leukemia; MALME-3M melanoma; MDA-MB-231 breast; RXF 393 renal; SF-268 CNS; SF-295 CNS; SF-539 CNS; UACC-257 melanoma; M14 melanoma.
Holding throughout (test): NCI-60 one-dose screen, 48 h (100 = growth as untreated, 0 = no growth, -100 = all killed)
Holding throughout (settings): 10 µM unless noted

The panel holds about 83,000 compounds, 20% with a hit somewhere; the sample as a whole holds those more often.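 How to read the values: 0–100, growth inhibition (40 = 60% inhibited); 0, no net growth; -100 to 0, cell death (-40 = 40% of starting cells died; -100 = all dead).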 Values without a mark were called inactive. Active and inactive are the calls of the source. How the source made its calls: active means growth percent below 10; inactive means the rest.

Regarding `Cn1cc(-c2cc3ncnc(Nc4ccc(CC(=O)Nc5cc(C(C)(C)C)nn5C)cc4)c3s2)cn1`, the growth in the assay on NCI-H23 lung was 60%; in the assay with NCI-H226 lung it was 38%; in the assay with NCI-H322M lung it was 46.4%; in the assay with HOP-62 NSCLC, 71%; with NCI-H460 lung it was 43.5%; in the assay on HOP-92 NSCLC, 70%. Moreover, the growth in the assay with NCI-H522 lung is 41.5%; in the assay with A549/ATCC NSCLC, 42.1%; with 786-0 renal, 43.7%; in the assay on COLO 205 colon it was 52.9%; with DU-145 prostate, 40.3%; with K-562 leukemia it was 17%. The growth was 56.7% in the assay on MALME-3M melanoma; 47.7% with MDA-MB-231 breast; 9.8% (active) with RXF 393 renal; 51.8% with SF-268 CNS; 58.1% in the assay on SF-295 CNS; 47.4% with SF-539 CNS. Also, the growth with UACC-257 melanoma is 83.9%; with M14 melanoma it was 39.2%.

In the case of `COc1cccc(-c2nc(-c3ccc(NC(=O)C(C)C)cc3)[nH]c2-c2ccnc(Br)c2)c1`, the growth in the assay with NCI-H23 lung is 51.3%; in the assay with NCI-H226 lung, 43.5%; in the assay with NCI-H322M lung, 43.7%; in the assay on HOP-62 NSCLC it was 24.1%; with NCI-H460 lung it was 31.8%; in the assay on HOP-92 NSCLC, 43.4%. Besides, the growth is 19.5% with NCI-H522 lung; 38.8% in the assay with A549/ATCC NSCLC; -14.1% (active) in the assay with 786-0 renal; 30.1% in the assay on COLO 205 colon; 61.4% in the assay with DU-145 prostate; 1.17% (active) in the assay with K-562 leukemia. Moreover, the growth in the assay with MALME-3M melanoma is 34.4%; in the assay on MDA-MB-231 breast it was 52.3%; in the assay on RXF 393 renal, -31% (active); with SF-268 CNS, 51.6%; in the assay with SF-295 CNS, -42.9% (active); in the assay on SF-539 CNS it was 16%. Moreover, the growth was 52.8% in the assay with UACC-257 melanoma and 40.2% in the assay with M14 melanoma.

Regarding `COc1c(C2CC(=O)Nc3c2c(C)nn3-c2nc3ccccc3[nH]2)cc2c(c1OC)OCO2` (stereo not given), the growth with NCI-H23 lung was 48.2%; in the assay with NCI-H226 lung, 75.8%; in the assay with NCI-H322M lung it was 78.5%; with HOP-62 NSCLC it was 43.4%; in the assay with NCI-H460 lung, 35.6%; in the assay with HOP-92 NSCLC it was 70.9%. The growth in the assay on NCI-H522 lung is 53.3%; in the assay with A549/ATCC NSCLC, 35.8%; in the assay on 786-0 renal it was 67.6%; in the assay with COLO 205 colon, 84.1%; with DU-145 prostate, 80.2%; in the assay with K-562 leukemia, 15.1%. Besides, the growth in the assay with MALME-3M melanoma was 86.5%; in the assay with MDA-MB-231 breast, 68.4%; with RXF 393 renal it was 27.1%; in the assay on SF-268 CNS, 62.1%; in the assay on SF-295 CNS it was 19.8%; in the assay on SF-539 CNS, 59.8%. Besides, the growth with UACC-257 melanoma is 67.1%; in the assay with M14 melanoma, 33.3%.

Turning to `S=C(c1cccs1)N1CCN(c2cccc(Cl)c2)CC1`, the growth in the assay with NCI-H23 lung was 99.2%; with NCI-H226 lung, 92.7%; in the assay on NCI-H322M lung, 122%; with HOP-62 NSCLC, 102%; in the assay on NCI-H460 lung, 105%; with HOP-92 NSCLC, 81.7%. Also, the growth was 81.1% with NCI-H522 lung; 87.6% in the assay with A549/ATCC NSCLC; 85.4% with 786-0 renal; 107% with COLO 205 colon; 98.3% in the assay with DU-145 prostate; 93.5% in the assay on K-562 leukemia. The growth in the assay with MALME-3M melanoma is 80.9%; with MDA-MB-231 breast, 92.5%; in the assay with RXF 393 renal it was 100%; in the assay with SF-268 CNS, 104%; with SF-295 CNS, 111%; in the assay with SF-539 CNS it was 99.8%. The figures for the growth with UACC-257 melanoma and in the assay with M14 melanoma were 105% and 99.4%, respectively.

In the case of `Cc1c(C(=O)NCCCc2ccccc2)sc2ncc(-c3ccc(Br)cc3)n12`, the growth with NCI-H23 lung is 91.7%; with NCI-H226 lung it was 102%; in the assay with NCI-H322M lung it was 100%; with HOP-62 NSCLC it was 99.3%; with NCI-H460 lung, 107%; in the assay on HOP-92 NSCLC, 113%. The growth is 98.5% with NCI-H522 lung; 108% in the assay on A549/ATCC NSCLC; 100% in the assay on 786-0 renal; 113% in the assay on COLO 205 colon; 104% in the assay with DU-145 prostate; 101% with K-562 leukemia. Also, the growth with MALME-3M melanoma is 101%; in the assay on MDA-MB-231 breast, 99.4%; in the assay on RXF 393 renal, 109%; in the assay on SF-268 CNS, 98.9%; with SF-295 CNS, 112%; in the assay on SF-539 CNS, 103%. Further, the results for the growth in the assay with UACC-257 melanoma and with M14 melanoma were 109% and 100%, respectively.

As to `CCOC(=O)Cn1c(=O)c2c(c3ccccc3n2C)n2nnc(-c3ccccc3)c12`, the growth was 102% with NCI-H23 lung; 128% in the assay on NCI-H226 lung; 115% in the assay with NCI-H322M lung; 95.5% in the assay with HOP-62 NSCLC; 102% in the assay on NCI-H460 lung; -15.2% (active) in the assay on HOP-92 NSCLC. The growth was 92.6% in the assay with NCI-H522 lung; 106% in the assay on A549/ATCC NSCLC; 104% in the assay on 786-0 renal; 114% in the assay with COLO 205 colon; 111% in the assay on DU-145 prostate; 84.8% in the assay with K-562 leukemia. Further, the growth in the assay on MALME-3M melanoma is 118%; in the assay with MDA-MB-231 breast it was 103%; in the assay with RXF 393 renal, 108%; with SF-268 CNS it was 95.2%; in the assay on SF-295 CNS, 110%; in the assay on SF-539 CNS it was 102%. Besides, the growth was 102% in the assay with UACC-257 melanoma and 97.6% in the assay on M14 melanoma.

As to `Oc1ccc(CCl)c2cccnc12`, the growth in the assay with NCI-H23 lung was 59.4%; in the assay on NCI-H226 lung it was 101%; in the assay on NCI-H322M lung, 71.9%; in the assay with HOP-62 NSCLC it was 92.8%; in the assay with NCI-H460 lung it was 55%; with HOP-92 NSCLC it was 89.2%. Besides, the growth in the assay with NCI-H522 lung was 52.6%; in the assay on A549/ATCC NSCLC it was 76.1%; in the assay with 786-0 renal, 97.6%; in the assay with COLO 205 colon, 35.9%; in the assay with DU-145 prostate it was 88.1%; in the assay on K-562 leukemia it was 43.9%. For the same compound, the growth in the assay with MALME-3M melanoma was 37.3%; with MDA-MB-231 breast, 94.5%; in the assay on RXF 393 renal, 75.7%; in the assay on SF-268 CNS, 73.2%; in the assay with SF-295 CNS it was 99%; in the assay on SF-539 CNS, 90.3%. Besides, the growth is 24.9% in the assay with UACC-257 melanoma and 61.6% with M14 melanoma.

Turning to `CCN(CC)CCCNc1nc2ccccc2c2c(=O)c3cc(Cl)ccc3sc12`, the growth is 86.5% in the assay with NCI-H23 lung; 82.1% in the assay on NCI-H226 lung; 84.5% in the assay with NCI-H322M lung; 74.4% with HOP-62 NSCLC; 8.8% (active) in the assay on NCI-H460 lung; 36.9% in the assay with HOP-92 NSCLC. The growth in the assay with NCI-H522 lung is 73.8%; with A549/ATCC NSCLC, 64.7%; with 786-0 renal, 75.7%; in the assay on COLO 205 colon, 56.3%; with DU-145 prostate it was 54.4%; in the assay on K-562 leukemia it was -44.2% (active). For the same compound, the growth in the assay with MALME-3M melanoma is 84.6%; in the assay with MDA-MB-231 breast it was -9.32% (active); in the assay with RXF 393 renal, 76%; in the assay with SF-268 CNS, 55.6%; with SF-295 CNS, 104%; with SF-539 CNS it was 58.3%. In addition, the values for the growth with UACC-257 melanoma and with M14 melanoma were 102% and 1.36% (active), respectively.
